PLCb3 inh – human PLC-beta3 inhibitors, primary screen, biochemical, fluorescence | 1-phosphatidylinositol 4,5-bisphosphate phosphodiesterase beta-3 (Homo sapiens), Q01970 | Purified PLC-beta3, fluorogenic substrate | inhibition, % at 12.2 µM | 0.18% of 370,000 active | AID 720704, 2013; in the data active means inhibition above about 11%
PLC-gamma1 inh – PLC-gamma1 enzyme inhibitors, primary screen, biochemical, fluorescence, purified enzyme | 1-phosphatidylinositol 4,5-bisphosphate phosphodiesterase gamma-1 (Homo sapiens), P19174 | fluorogenic substrate | inhibition, % at 12.2 µM | 0.84% of 370,000 active | AID 720700, 2013; in the data active means inhibition above about 9.5%
HGIII-sPLA2 inh – human group III sPLA2 inhibitors, primary screen, biochemical, QFRET, BODIPY PC-A2 liposome substrate | 0.56% of 370,000 active | AID 743126, 2013 | QFRET BODIPY PC-A2 liposome hydrolysis, fluorescence | inhibition, % at 12.2 µM;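 active means inhibition above mean plus 3 SD of compounds lying within the high and low control bounds, cut at about 19% in these data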
Target sequence (Q9NZ20 whole entry, looked up): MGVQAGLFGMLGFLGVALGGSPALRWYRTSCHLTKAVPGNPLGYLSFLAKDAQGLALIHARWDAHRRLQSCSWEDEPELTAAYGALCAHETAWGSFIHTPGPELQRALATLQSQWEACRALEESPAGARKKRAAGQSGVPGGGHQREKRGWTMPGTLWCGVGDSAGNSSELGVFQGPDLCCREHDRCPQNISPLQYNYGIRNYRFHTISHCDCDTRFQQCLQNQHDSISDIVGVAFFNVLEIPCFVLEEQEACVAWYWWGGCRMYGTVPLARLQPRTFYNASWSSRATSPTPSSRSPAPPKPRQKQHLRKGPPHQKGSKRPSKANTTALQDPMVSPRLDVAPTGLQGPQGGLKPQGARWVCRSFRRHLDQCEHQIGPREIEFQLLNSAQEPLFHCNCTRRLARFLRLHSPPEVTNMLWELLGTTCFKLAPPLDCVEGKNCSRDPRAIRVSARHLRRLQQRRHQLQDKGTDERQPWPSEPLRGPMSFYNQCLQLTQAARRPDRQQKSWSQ
proKLK7 act – proKLK7 zymogen activators, primary screen, biochemical, fluorescence intensity | purified proKLK7, EDANS-DABCYL substrate fluorescence; 100% is mature enzyme control, 0% vehicle | activation, % at 7 µM | 0.9% of 370,000 active;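 active means activation above the mean of all tested compounds plus 3 SD, computed per campaign excluding outliers beyond control limits, cut at about 13% in these data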
ADAM17 inh – ADAM17 inhibitors, primary screen, biochemical, QFRET; Disintegrin and metalloproteinase domain-containing protein 17 (Homo sapiens), P78536; recombinant ADAM17, EDANS/DABCYL FRET peptide cleavage; inhibition, % at 6.95 µM; 0.83% of 370,000 active; AID 720648, 2013;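 active means inhibition above the mean of compounds lying between control limits plus 3 SD, set per campaign, cut at about 8.5% in these data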
ADAM10 inh – human ADAM10 inhibitors, primary screen, biochemical, QFRET, HTS | recombinant ADAM10, EDANS/DABCYL FRET peptide cleavage, 3 h | inhibition, % at 7 µM | 0.62% of 370,000 active | AID 720582, 2013;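 active means inhibition above a per-campaign cutoff equal to the mean of compounds falling between control-based bounds plus 3 SD, cut at about 20% in these data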
ADAM10 counter – ADAM10 inhibitors, counter-screen for ADAM17 exosite inhibitor project, biochemical, FRET, human ADAM10; inhibition, % at 6.95 µM; recombinant ADAM10, EDANS/DABCYL FRET peptide cleavage, 3 h; AID 743256, 2014; shares compounds with ADAM17 inh; 47% of 2,900 active;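 active means mean inhibition over the triplicate runs exceeds the activity threshold set in the earlier primary screen, cut at about 20% in these data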
ADAM17 confirm – ADAM17 inhibitors, hit retest, confirmation, biochemical, QFRET peptide cleavage. AID 743257, 2014. shares compounds with ADAM17 inh. recombinant ADAM17, EDANS/DABCYL QFRET peptide cleavage. 65% of 2,900 active. inhibition, % at 6.95 µM;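 active means mean inhibition across replicates above the hit cutoff set in the primary screen, cut at about 8.5% in these data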
Hits are given with their value; 0 = inactive; - = no result given. Shown are actives, neighbours in structure and some others; about 3.4% of the full set was active somewhere.

SMILES | PLCb3 inh | PLC-gamma1 inh | HGIII-sPLA2 inh | proKLK7 act | ADAM17 inh | ADAM10 inh | ADAM10 counter | ADAM17 confirm
CC(C)(C)NC(=O)C(c1ccncc1)N(Cc1ccc(F)cc1)C(=O)c1ccc(-c2ccccc2)[nH]1 (stereo unspecified) | 0 | 0 | 0 | 0 | 0 | 0 | - | -
CN(C)CCNC(=O)c1ccc2c(=O)n(Cc3ccc(Cl)cc3)c(=S)[nH]c2c1 | 0 | 0 | 0 | 0 | 9.1 | 0 | 0 | 0
CCN(CC(=O)NCc1ccc(F)cc1)C(=O)CN1CCN(c2ccc(OC)cc2)CC1 | 0 | 0 | 0 | 0 | 0 | 0 | - | -
COc1ccc(CCNC(=O)c2ccc3nc4cc(Cl)ccc4c(=O)n3c2)cc1OC | 0 | 0 | 0 | 0 | 0 | 0 | - | -
O=C(CNC(=S)N(Cc1ccccc1)Cc1ccccc1F)NCc1ccccc1 | 0 | 0 | 0 | 0 | 9.1 | 0 | 30 | 13
CC(C)(C)OC(=O)NCc1ccccc1/C=C/S(=O)(=O)NCc1ccccc1 | 0 | 0 | 0 | 0 | 0 | 0 | - | -
CCOc1ccc2oc(C(=O)OCC(=O)N(CC(C)C)c3c(N)n(Cc4ccccc4)c(=O)[nH]c3=O)c(C)c2c1 | 0 | 0 | 0 | 0 | 0 | 0 | - | -
Nc1[nH]c(C(=O)c2ccccc2)c(-c2cccnc2)c1C(=O)NCCc1c[nH]c2ccccc12 | 0 | 0 | 0 | - | 0 | 0 | - | -
Cc1ccc(O)c(-c2cc(C(=O)Nc3ccc(S(=O)(=O)N4CC(C)OC(C)C4)cc3)[nH]n2)c1 (stereo unspecified) | 0 | 0 | 0 | 0 | 9.2 | 0 | 0 | 9.4
N#CCC(CNc1ncc(C(F)(F)F)cc1Cl)OC(=O)c1ccc(Cl)cc1 (stereo unspecified) | 0 | 0 | 0 | 0 | 8.7 | 0 | 35.0 | 15.9
CC1CN(C(=O)c2cccc(S(=O)(=O)N3CCN(c4ccc(F)cc4)CC3)c2)CC(C)O1 (stereo unspecified) | 0 | 0 | 0 | 0 | 0 | 0 | - | -
CCN(CC)c1ccc(S(=O)(=O)N2CCOCC2)cc1NC(=O)COC(=O)/C=C/c1ccccc1 | 0 | 0 | 0 | 0 | 8.8 | 0 | 0 | 11
Cc1c(Cl)cccc1NC(=O)CN1CCC(C(O)(c2ccccc2)c2ccccc2)CC1 | 0 | 0 | 0 | 0 | 8.8 | 0 | 30 | 16
COc1ccc(-c2cc(C(=O)Nc3cccnc3)c3ccccc3n2)cc1OC | 0 | 0 | 0 | 0 | 0 | 0 | - | -
COc1cccc2cc(/C(=N/O)c3ccc(Br)cc3)oc12 | 0 | 0 | 0 | 0 | 11.9 | 0 | 0 | 10.6
COc1ccc(C(C)(O)c2nc(-c3ccc4ccccc4c3)cs2)cc1 (stereo unspecified) | 0 | 0 | 0 | 0 | 8.8 | 0 | 0 | 0
COc1ccc(CCC(=O)NNC(=O)c2cc(Cl)ccc2OC)cc1 | 0 | 0 | 0 | 0 | 8.8 | 0 | 0 | 0
COc1ccc(NC(=O)CSc2nc3[nH]c(=O)cc(O)c3s2)c(OC)c1 | 0 | 0 | 0 | 0 | 0 | 0 | - | -
O=C(COc1ccccc1F)NNC(=O)c1cccc(-n2cccc2)c1 | 0 | 0 | 0 | 0 | 14.7 | 0 | 0 | 0
O=C(NCc1ccccc1)O[C@H]1CC[C@@]23CCCN2C(=O)CCC[C@H]3C1 | 0 | 0 | 0 | - | 0 | 0 | - | -
C=CC[C@@H](CC(=O)N[C@H](CO)Cc1ccccc1)C(=O)N[C@H](COC(=O)[C@@H](CC=C)Cc1ccc(F)cc1)Cc1c[nH]c2ccccc12 | 0 | 0 | 0 | 0 | 11.3 | 24.4 | 44.4 | 22.0
CC12CCC(C(=O)Nc3cc(Cl)ccc3Cl)(C(Br)C1=O)C2(C)C (stereo unspecified) | 0 | 0 | 0 | 0 | 0 | 0 | - | -
CS(=O)(=O)Nc1ccc(-c2ccc3nccn3c2)cc1 | 0 | 0 | 0 | 0 | 0 | 0 | - | -
CC(Sc1nc2cc(Cl)ccc2s1)C(=O)Nc1cccc(S(=O)(=O)N2CCOCC2)c1 (stereo unspecified) | 0 | 0 | 0 | 0 | 9.5 | 0 | 24 | 15
CNS(=O)(=O)c1ccc(C(=O)NCC(=O)NCCC(c2ccccc2)c2ccccc2)cc1 | 0 | 0 | 0 | 0 | 9.7 | 0 | 0 | 0
SMILES | PLCb3 inh | PLC-gamma1 inh | HGIII-sPLA2 inh | proKLK7 act | ADAM17 inh | ADAM10 inh | ADAM10 counter | ADAM17 confirm
CC(=O)N1c2ccc(S(=O)(=O)N3CCC(C(=O)Nc4cccc(C(F)(F)F)c4)CC3)cc2CC1C (stereo unspecified) | 0 | 0 | 0 | 0 | 10 | 0 | 0 | 9.4
CSCCC(NC(=O)COc1ccccc1)C(=O)OCCOc1ccc(C)cc1 (stereo unspecified) | 0 | 0 | 0 | 0 | 0 | 0 | - | -
O=C(Nc1nnc(COc2ccccc2F)s1)Nc1ccccc1F | 0 | 0 | 0 | 0 | 0 | 0 | - | -
COc1ccc(/C=N\NC(=O)c2ccccc2)cc1COc1ccccc1 | 0 | 0 | 0 | 0 | 0 | 0 | - | -
O=C1CC(Nc2ccc3ccccc3c2)C(=O)N1Cc1ccccc1 (stereo unspecified) | 0 | 0 | 0 | 0 | 10.0 | 0 | 0 | 11.1
COc1cccc(NC(=O)C2CCCN2C(=O)NCc2ccccc2)c1 (stereo unspecified) | 0 | 0 | 0 | 0 | 0 | 0 | - | -
OCc1ccnc2c(O)cccc12 | 0 | 0 | 0 | 0 | 8.9 | 0 | 0 | 0
CC1(C)CCC(C)(C)c2cc(NC(=O)c3ccc(C(=O)O)cc3)ccc21 | 0 | 0 | 0 | 0 | 0 | 0 | - | -
Cc1ccc(NC(=O)CCC(=O)c2cc(C)sc2C)nc1 | 0 | 0 | 0 | 0 | 0 | 0 | - | -
Cc1ccc(-c2nnn(CCC(=O)N3CCCCC3C)n2)cc1 (stereo unspecified) | 0 | 13 | 0 | 0 | 9.5 | 0 | 0 | 0
CCN(C(=O)c1ccc(C(C)(C)C)cc1)c1nnc(Cn2nnc3ccccc32)s1 | 0 | 0 | 0 | 0 | 9.3 | 0 | 0 | 9.5
COc1cccc(NC(=O)CN(C)C(=O)[C@@H]2CCCN2C(=O)c2cccs2)c1 | 0 | 0 | 0 | 0 | 0 | 0 | - | -
CC1CN(c2ccc(Cl)cc2[N+](=O)[O-])CCN1S(C)(=O)=O (stereo unspecified) | 0 | 0 | 0 | 0 | 0 | 0 | - | -

Screening results from PubChem BioAssay.
